For 71 compounds, inhibition results are on record in PubChem BioAssay AID1246 (Columbia University Molecular Screening Center, 2008).

The campaign covered roughly 120,000 compounds. About 840 (0.7%) were called active. The sample as a whole holds a higher share of actives than the screen did. Values without a mark were called inactive.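 The calls were made as follows: active = inhibition above the batch mean plus 3 SD, and confirmed as a hit on visual image review (cut at about 43% in these data); inconclusive = passes the inhibition cutoff but fails visual image review; inactive = the rest.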

The assay in a line: E-selectin induction blockers in HUVEC – imaging, immunofluorescence, high content, primary screen (AID 1246).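 Also: 0% = TNF-stimulated DMSO wells and 100% = unstimulated control wells.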 The conditions noted are these: HUVEC TNFa-induced E-selectin immunofluorescence, at 2 µM, stronger effect = higher value.
A word on the inhibition: it is the change of the read-out against control, counted positive when it falls. Take `COc1ccc(Cc2nnc(NS(=O)(=O)Cc3ccccc3)s2)cc1`: the inhibition is 55.2%.
Turning to `CS(=O)(=O)n1nc(-c2ccco2)nc1N`, the inhibition is -27.1%.
Regarding `Clc1ccc(CN2CCN(/N=C/c3cccnc3)CC2)cc1`, the inhibition was -6.01%.
Turning to `CC1CC(C)CN(S(=O)(=O)c2ccc(C(=O)NN3CCOCC3)cc2)C1` (stereo unspecified), the inhibition is -4.78%.
In the case of `O=S(=O)(/N=C(/Nc1ccccc1)c1ccccc1)c1cccs1` it was 68.3% (active); in that of `CSc1nc(C)cc(SC(C(C)=O)C(=O)Nc2ccccc2)n1` (stereo unspecified), -11.9%.
In the case of `CN(CC(=O)Nc1ccccc1F)CC(=O)Nc1ccccc1Br`, the inhibition was -9.64%.
In the case of `COc1ccc(CCNC(=O)CC2SC(=Nc3cc(C)cc(C)c3)NC2=O)cc1OC` (stereo unspecified) it was -40.4%; in that of `OCCNCCOc1ccc(Cl)c(Cl)c1`, 75.2% (active).
`CC1=NN(C(C)C)C(=O)C1`: the inhibition is 53.9% (active).
On to `CCCCN(C(=O)/C=C/c1ccco1)c1c(N)n(CC(C)C)c(=O)[nH]c1=O`, for which the inhibition is 7.93%.
In the case of `C=CCn1c(=O)c2ccccc2n2c(SCC(=O)N3CCCc4ccccc43)nnc12` it was 80.1% (active).
As to `COc1ccc(C(=O)Nc2ccc(S(=O)(=O)NC(C)C)cc2)cc1`, the inhibition was -8.02%.
In the case of `CCC(C)(C)NC(=O)CN(C(=O)C(=O)Nc1ccc2c(c1)OCCO2)C(C)(C)CC` it was -8.58%.
In the case of `COc1cc(C=O)c(Br)cc1OCC(=O)NCc1ccccc1` it was -19%.
For the compound `Cn1cc(-c2ccccc2)cc(C#N)c1=O`, the inhibition was 3.87%.
With `COc1ccc(NC(=O)/C(Cl)=C(/Cl)S(=O)Cc2ccc(C)cc2)cn1` (stereo unspecified), the inhibition was 27.8%.
For the compound `CC(=O)Oc1cccc(N2C(=O)C3CC=C(Cl)CC3C2=O)c1` (stereo unspecified), the inhibition was 64.7% (active).
With `OCCNCCCCOc1ccccc1F`, the inhibition was -13.2%.
In the case of `COc1ccc(C2CC(=O)n3c(nc4ccccc43)S2)cc1OC` (stereo unspecified) it was -0.21%; in that of `O=C(CCSc1ccccc1)N1CCN(c2ccccc2F)CC1`, -7.82%; in that of `Cc1cc(C)nc(/N=C2\NC(=O)CC(C(=O)O)N2c2ccc(Cl)cc2Cl)n1` (stereo unspecified), 48.5% (active).
On to `CNC(=O)COC(=O)c1cc(-c2ccc(OC)cc2)nc2ccccc12`, for which the inhibition is -50.4%.
For the compound `COc1ccc(-c2nnn(Cc3nc(N)nc(N4CCCCC4)n3)n2)cc1`, the inhibition was -40.4%.
Turning to `CCN(CC)S(=O)(=O)c1ccc(N(C)CCc2ccc(OC)c(OC)c2)nc1`, the inhibition is 0.93%.
For the compound `CCn1c(COc2ccccc2)nnc1SCC(=O)NCc1ccco1`, the inhibition was -14.4%.
As to `O=C(Nn1cnc2ccccc2c1=O)c1ccc([N+](=O)[O-])cc1Cl`, the inhibition is -17%.
In the case of `COC(=O)C1=C(C)N(C)C(=O)NC1c1ccc([N+](=O)[O-])o1` (stereo unspecified) it was 4.38%.
`COc1ccc(-c2cc(C(F)(F)F)nc(NCc3cccnc3)n2)cc1`: the inhibition is 6.81%.
As for `COC(=O)c1c(C(=O)OC)c(-c2cccc(C)c2)n2c1CS(=O)C2` (stereo unspecified), the inhibition is 58.3%.
In the case of `CN1CCN(CCCCOc2ccccc2-c2ccccc2)CC1`, the inhibition is -23.6%.
For `O=C1CCCc2c1[nH]c1ccc(Br)cc21`, the inhibition was 71.4% (active).
With `COc1cccc(OCC(=O)NNC(=O)c2cnccn2)c1`, the inhibition is -0.48%.
For the compound `O=C(O)CCC(=O)NCc1ccc2[nH]c3c(c2c1)CCCC3`, the inhibition is -12%.
Consider `CCC(C)NC(=O)/C=C/c1ccc(S(=O)(=O)NCc2ccco2)cc1` (stereo unspecified), for which the inhibition is 1.55%.
For `CC1COc2ccccc2N1S(=O)(=O)c1ccccc1` (stereo unspecified), the inhibition was 10%.
In the case of `Cc1cc(C)n(Cc2cnc(N3CCOCC3)s2)n1` it was 1.48%; in that of `COCc1cc(C(C)=O)ccc1OC`, -4.6%.
Turning to `COc1cccc(C(=O)N2CCCC(CCC(=O)NCc3ccc(F)c(F)c3)C2)c1` (stereo unspecified), the inhibition is -27.8%.
With `CC(Sc1nnc2c(n1)C1CCC2(C)C1(C)C)C(=O)Nc1ccccc1` (stereo unspecified), the inhibition was 70.7% (active).
As for `CCC(C)CN1CCC(CO)(Cc2ccccc2Cl)CC1` (stereo unspecified), the inhibition was -16.5%.
Turning to `Cc1cc(C)n2nc(C(=O)N3CCN(Cc4ccc5c(c4)OCO5)CC3)nc2n1`, the inhibition was -35.2%.
In the case of `COc1cccc(CNC(=O)c2n[nH]c3ccccc23)c1` it was 21.4%; in that of `Cn1cccc1C(C#N)c1ccccc1C#N` (stereo unspecified), 20.5%.
With `Cn1c(SCC(=O)N2CCCc3ccccc32)nc2ccccc2c1=O`, the inhibition is -1.81%.
Regarding `COc1ccc(-c2[nH]ncc2CN(C)Cc2cccnc2)c(F)c1`, the inhibition is -5.34%.
For `Cc1ccc(NC(=O)c2oc3ccccc3c2C)c([N+](=O)[O-])c1`, the inhibition was 7.01%.
As for `O=C(N/N=C/c1cc2c(cc1Br)OCO2)C1COc2ccccc2O1` (stereo unspecified), the inhibition was -17.4%.
On to `O=C(CN(CC1CCCO1)C(=O)CNS(=O)(=O)c1ccc(F)cc1)NCc1ccco1` (stereo unspecified), for which the inhibition was -15.3%.
Turning to `Cn1c(-c2ccc(F)cc2)cnc1SCC(=O)NNC(=O)Cc1ccccc1`, the inhibition was -21.1%.
Regarding `C=CCC(C(=O)c1ccccc1)[N+](C)(C)CC=C` (stereo unspecified), the inhibition was -21.6%.
`O=C(NCC1CCCO1)C1CCN(C2CCN(C(=O)C3CCCCC3)CC2)CC1` (stereo unspecified): the inhibition was 13%.
For the compound `Cc1cnc(C(=O)OCC(=O)NCCCc2ccccc2)cn1`, the inhibition is -18.2%.
In the case of `N#CC1=C(N)Oc2[nH]c(=S)[nH]c(=O)c2C12C(=O)Nc1ccccc12` (stereo unspecified), the inhibition was -26.7%.
For the compound `CC(=O)Nc1nc(N(C)C)nc(N(C)C)n1`, the inhibition was 13.8%.
`COc1ccc(NC(=O)CCNS(=O)(=O)c2ccc3c(c2)c(=O)n(C)c(=O)n3C)cc1OC`: the inhibition was -38.9%.
Turning to `COCCNC(=O)CN(C(=O)CCC(=O)Nc1cc(C)on1)c1ccc(C)cc1C`, the inhibition is -15.2%.
Turning to `CC(=O)C1(C)N(O)C(C)(C)C(c2cccs2)=[N+]1[O-]` (stereo unspecified), the inhibition is -15.7%.
Consider `O=C(Nc1cccc(F)c1)N1C2CCC1CC(O)(c1cccnc1)C2` (stereo unspecified), for which the inhibition is -22.6%.
In the case of `O=C(CSc1nnc(-c2ccco2)n1Cc1ccccc1)NC(=O)NCc1ccco1`, the inhibition was -1.5%.
Regarding `Cc1ccc(CSc2nc3[nH]ncc3c(=O)[nH]2)cc1`, the inhibition is 16%.
`Cc1cc(C)c(C#N)c(SCC(=O)Nc2ccccc2)n1`: the inhibition was -29.3%.
Take `CN1CCN(c2ccc(NC(=O)COc3ccc(Cl)cc3Cl)cc2)CC1`: the inhibition was 3.16%.
In the case of `Cc1ccc(S(=O)(=O)N(C)C)cc1NC(=O)c1ccccc1Br` it was 21.2%.
In the case of `CCN(CC)CCNS(=O)(=O)c1ccc(/C=C/C(=O)O)cc1` it was 85.3% (active).
In the case of `COc1ccc2c(c1OC)C(=O)OC2Nc1nc(-c2ccccc2)cs1` (stereo unspecified), the inhibition was 36.5%.
Take `COc1ccc2c(c1OC)C(=O)OC2c1c(O)nc(SC)n(-c2ccccc2)c1=O` (stereo unspecified): the inhibition was 95% (active).
Regarding `COc1cc(/C=N/Nc2ccc(C)cc2)cc(Br)c1O`, the inhibition is -4.64%.
With `CCN1CCN(CC(=O)Nc2sc3c(c2C#N)CCC3)CC1`, the inhibition is 9.33%.
As to `Cc1cc(N2CCN(C)CC2)nc2ccc(NC(=S)N3CCOCC3)cc12`, the inhibition was 19.6%.
As to `O=C(CCC(=O)Nc1ccccc1)N/N=C/c1ccccc1F`, the inhibition was -1.59%.
